Screening data from PubChem.
WRN inhibitor – inhibitors of human WRN helicase; Potency, µM (top dose mostly 114 µM), without a hit: at the highest dose activity change, negative = inhibition, usual class: inhibitors; 360,000 compounds, 0.46% hits; AID 651768; WRN helicase unwinding, fluorescent forked duplex, kinetic; also: % is scaled to controls: 0 for no effect and ±100 for the full control effect; nearly all actives have a fitted effect of over 55% in size
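Primary qHTS, 1536-well format. 20 nM WRN + compound, 15 min RT; start with 100 nM forked fluorophore/quencher duplex, 2 mM ATP (final); kinetic read ex 525/em 598 nm.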
POLB inh – DNA polymerase beta (human) inhibition; P06746; Pol beta primer extension/strand displacement, fluorescence kinetic; Potency, µM (titrated, usually from 114 µM), without a hit: top-dose activity change, negative = inhibition, actives largely listed as inhibitors; 340,000 compounds, 1.3% hits; also: % is scaled to controls: 0 for no effect and ±100 for the full control effect
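Pol beta (10 nM) and compounds were preincubated 15 min at room temperature, then 50 nM substrate (final) started primer extension/strand displacement. Reads were taken at 0 and 10 min; concentration-response data were fitted to a four-parameter Hill equation.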
Pol eta inh – blocks human DNA polymerase eta activity; recombinant Pol eta, fluorescent DNA replication assay; Potency, µM (highest dose often 114 µM), inactives show at the top dose activity change, negative = inhibition, hits mostly inhibitors; 390,000 compounds, 1.2% hits; AID 588591; also: % is scaled to controls: 0 for no effect and ±100 for the full control effect
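Fluorescent replication assay: 50 nM final substrate added after a 15 min room-temperature compound preincubation with 10 nM enzyme. Signal taken at 0 min and again at 10 min.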
Pol iota inh – inhibitors of human DNA polymerase iota; Pol iota fluorescent replication assay, 10 min; Potency, µM (highest dose often 115 µM), inactives show at the top dose activity, negative = inhibition, hits mostly inhibitors; Q9UNA4; 390,000 compounds, 1% hits; AID 588590
Target sequence (Q9UNA4 whole entry, looked up): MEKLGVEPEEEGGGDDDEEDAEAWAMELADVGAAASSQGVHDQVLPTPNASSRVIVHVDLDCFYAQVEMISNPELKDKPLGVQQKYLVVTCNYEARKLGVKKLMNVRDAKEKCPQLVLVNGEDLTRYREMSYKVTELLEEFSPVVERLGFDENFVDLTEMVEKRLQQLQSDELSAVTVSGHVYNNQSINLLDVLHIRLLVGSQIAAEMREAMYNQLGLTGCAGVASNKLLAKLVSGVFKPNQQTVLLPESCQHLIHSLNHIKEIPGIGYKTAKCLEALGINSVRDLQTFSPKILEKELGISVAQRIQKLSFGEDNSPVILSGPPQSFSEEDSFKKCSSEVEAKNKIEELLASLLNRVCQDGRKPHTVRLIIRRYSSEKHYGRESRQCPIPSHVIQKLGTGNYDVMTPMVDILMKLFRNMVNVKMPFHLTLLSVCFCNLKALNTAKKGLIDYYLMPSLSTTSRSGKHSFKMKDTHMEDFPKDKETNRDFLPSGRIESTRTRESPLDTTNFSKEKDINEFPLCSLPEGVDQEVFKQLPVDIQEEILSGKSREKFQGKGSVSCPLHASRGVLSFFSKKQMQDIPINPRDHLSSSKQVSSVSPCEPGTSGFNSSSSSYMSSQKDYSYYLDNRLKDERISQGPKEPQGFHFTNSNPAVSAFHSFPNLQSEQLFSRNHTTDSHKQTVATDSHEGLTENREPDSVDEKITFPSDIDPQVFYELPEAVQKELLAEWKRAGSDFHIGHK
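Fluorescent replication assay read twice, at 0 min and 10 min after adding 50 nM (final) substrate. Enzyme (10 nM) and compounds were first incubated 15 min at room temperature; enzyme-free buffer wells were negative controls.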
Pol kappa inh – inhibitors of human DNA polymerase kappa; Q9UBT6; purified Pol kappa, fluorescent DNA synthesis assay, 10 min; Potency, µM (titrated, usually from 107 µM), inactives show at the highest dose activity, negative = inhibition, usual class: inhibitors; 400,000 compounds, 0.53% hits; also: % is scaled to controls: 0 for no effect and ±100 for the full control effect
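10 nM Pol kappa was preincubated with compounds for 15 min at room temperature. Reaction started with 50 nM (final) substrate. Fluorescence read kinetically at 0 and 10 min.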
FEN1 inhibitor – blocks human flap endonuclease 1; Potency, µM (titrated, usually from 114 µM), for inactives: at the top dose activity change, negative = inhibition, hits mostly inhibitors; 390,000 compounds, 0.35% hits; Recombinant FEN1 flap cleavage, fluorescence, 15 min; AID 588795; also: % is scaled to controls: 0 for no effect and ±100 for the full control effect; nearly all actives have a fitted effect of over 65% in size
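Recombinant FEN1 (10 nM) was preincubated with pin-transferred compounds for 15 min at room temperature, then flap DNA substrate (50 nM final) was added. Plates were read at 0 and 15 min, and normalized concentration–response data were fitted to a four-parameter Hill equation.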
Active calls of the source: *; ? = inconclusive; . = not tested or not shown; [ ] = another dose, or the depositor's remark. Hits are enriched below; roughly 2.4% of the tested compounds scored in any of these assays. Calls follow the shape of the dose curve; as a rule, active = well fitted curve in the direction sought with a large enough effect; inconclusive = small, poorly fitted or top-dose-only effect, or another doubt; inactive = no such curve, though single readings can be large; an effect the other way counts as inactive or inconclusive. Potency is read from the fitted curve at half-maximal effect.

SMILES	WRN inhibitor	POLB inh	Pol eta inh	Pol iota inh	Pol kappa inh	FEN1 inhibitor
CC1=C(C(=O)O)N2C(=O)C(NC(=O)c3nn(C)cc3Cl)C2SC1 (stereo not given)	7%	28%	-29%	13%	-11%	8%
CCC1CCCCN1CCCNC(=O)c1ccc2c(c1)sc1nc(-c3ccc(F)cc3)cn12 (stereo not given)	.	24%	-12%	9%	-11%	-8%
S=c1[nH]nc(-c2ccncc2)n1/N=C/c1ccccc1	-3%	8%	-7%	5%	-6%	-6%
Cc1c(CCC(=O)NCCc2ccccc2F)c(=O)oc2cc(O)ccc12	.	27%	-15%	20%	3%	-6%
N#Cc1c(SCC(=O)Nc2cccc(C(F)(F)F)c2)sc2c(O)cc(=O)[nH]c12	?	44%	20µM*	?	25µM*	25µM*
CCCOc1ccc(/C(O)=C2/C(=O)C(=O)N(CCCN3CCOCC3)C2c2ccncc2)cc1 (stereo not given)	.	13µM*	.	.	.	.
Cc1c(Cl)cccc1NC(=O)Cn1nnc(C(=O)NCc2cccs2)c1N	?	?	79µM*	89µM*	-26%	3%
Cc1ccc(C2=NN(C(=O)CSc3nc4ncc(Cl)cc4[nH]3)C(c3ccco3)C2)cc1 (stereo not given)	-4%	?	-4%	43%	-10%	-12%
O=C(N/N=C/c1ccc(OC(=O)c2ccccc2)cc1)c1cccnc1	56µM*	50µM*	?	?	-33%	-28%
NC(=O)c1ccsc1NC(=O)c1ccc(N2CCCC2=O)cc1	-2%[11.6 µM]	32µM*	25µM*	?	?	?
O=C(COc1ccc2ccccc2c1)Nc1cccc(C(=O)Nc2ccccc2C(=O)O)c1	?	10%	28µM*	-6%	-7%	-17%
CSc1ccc(CCNC(=O)CCc2c(C)nc3c4cccnc4nn3c2C)cc1	.	1%	-13%	-12%	-12%	9%
O=C(/C=C/c1ccc(N2CCC(c3ccccc3)=N2)cc1)c1ccccc1	50µM*	0%	-15%	?	-15%	-9%
CCc1ccc2c(CN3CCN(S(=O)(=O)c4ccc5c(c4)OCCO5)CC3)cc(=O)oc2c1	5%	0%	-16%	1%	-5%	6%
O=C(c1cnc2c(c1)COc1ccccc1-2)c1ccccc1O	.	-25%	-21%	-12%	-4%	-1%
COc1cccc(-n2c(-c3ccccc3F)nc3c(cnn3-c3ccc(C)cc3)c2=O)c1	.	5%	-10%	16µM*	-16%	-22%
Cc1ccc(NC(=O)CSc2nc3nc(C)cc(C)c3c(=O)[nH]2)cc1	-15%	45µM*	?	1%	-1%	3%
O=C(Nc1nnc(SCc2ccccn2)s1)C1CC(=O)N(c2ccc(F)cc2)C1 (stereo not given)	?	?	25µM*	?	-12%	-1%
COC(=O)c1c(OC)cc2c(c1C)Oc1c(Cl)c(O)c(Cl)c(C)c1C(=O)O2	.	.	.	.	-11%[60.1 µM]	.
CCOC(=O)CN1C(=O)S/C(=C/c2ccc(N3CCCCC3)o2)C1=O	-1%	46%	-22%	13%	0%	2%
CCO/C(=C/c1sc2ccc(OC)cc2[n+]1CCCS(=O)(=O)[O-])CC	-4%	-1%	-3%	-16%	-13%	11%
Cc1ccc(C(=O)Sc2cccccc2=O)cc1	-18%[57.1 µM]	40µM*	-14%	?	-17%	1%
COc1cccc(-c2nc(S(=O)(=O)c3ccc(Cl)cc3)c(NCc3ccccc3)o2)c1	.	6%	-21%	?	-97%	-6%
Oc1ccc(/C=N/N(c2ccccc2)c2ccccc2)c(O)c1O	.	5µM*	.	.	.	.
CC(C)(C)C(=O)c1sc2nc(-c3cccs3)cc(C(F)(F)F)c2c1N	100µM*	3%	-11%	8%	2%	11%
SMILES	WRN inhibitor	POLB inh	Pol eta inh	Pol iota inh	Pol kappa inh	FEN1 inhibitor
COc1ccc(NS(=O)(=O)c2ccc(-n3cccn3)cc2)cc1OC	.	19%	-11%	-2%	-11%[60.1 µM]	-13%
Cc1nnc(N/N=C/c2ccc([N+](=O)[O-])cc2)n1N	-2%[11.6 µM]	0%	-5%	?	-11%	-2%
CCN(CC)S(=O)(=O)c1cccc(C(=O)Nc2ccccc2C(=O)Nc2ccc(OC)cc2)c1	.	-7%	-19%	21%	-11%[60.1 µM]	-20%
Cc1ccc(CCNC(=O)c2ccc(Cn3c(=O)c4cccn4c4cccnc43)cc2)cc1	.	?	?	79µM*	-17%	15%
Cc1ccccc1-c1cc2c(nn1)-c1ccccc1C2=O	-9%	-2%	-14%	16µM*	-6%	-5%
CC(=O)Nc1ccccc1C(F)(F)F	5%	3%	-12%	22%	-12%	-2%
CC(=O)N1c2ccc(S(=O)(=O)NCC3CCC(C(=O)NC4CCC(C)CC4)CC3)cc2CC1C (stereo not given)	3%	2%	-2%	9%	-3%	4%
CC(OC(=O)CSc1ccc([N+](=O)[O-])cc1)C(=O)NCc1ccccc1 (stereo not given)	50µM*	.	-13%	?	3%	3%
Cc1ccc(C)c(S(=O)(=O)NCC(c2ccco2)S(=O)(=O)c2ccc(F)cc2)c1 (stereo not given)	.	-1%	-29%	22%	-4%[60.1 µM]	2%
Cc1cc(C)c(Cn2c(=O)n(CCCC(=O)NCc3ccc4c(c3)OCO4)c(=O)c3sccc32)c(C)c1	.	12%	-17%	8%	-4%	-2%
Oc1ccc(-c2nc(-c3ccc(O)c(O)c3)cs2)cc1	?	40µM*	?	?	?	-12%
CCC1Sc2ccc(S(=O)(=O)CCC(=O)Nc3c(Cl)cc(OC)cc3OC)cc2NC1=O (stereo not given)	-29%	79µM*	?	-7%	-19%	12%
COc1ccc(CNC(=O)COC(=O)c2cc(-c3ccco3)nc3ccccc23)cc1	.	7.1µM*	.	.	.	.
